Experimental data: PubChem BioAssay (NCATS)
Several values for one entry are separate records, joined by “and”; a condition that tells them apart may be missing. Equal values may be shown once. Records with an inconclusive call do not appear. A number with no mark means an inactive call. Activity calls are given as the source filed them. The call rests on the fitted dose curve; in most records, active means well fitted inhibition curve with a large enough effect; inconclusive means small, poorly fitted or top-dose-only effect; inactive means no such curve, though single readings can be large or run the other way. Residues, ends and D or L forms follow the SMILES beside them. *: point of attachment. Cbz = O=C(OCc1ccccc1)*
Potency means the concentration at half of the fitted maximal effect.

Test: BET inhibitor-based combinations targeting novel dependencies in MECOM-rearranged (r) AML: SET-2 cell line (AID 2202231); further: nearly all actives have a fitted effect of over 35% in size
Conditions: SET-2 AML cells viability, CellTiter-Glo luminescence, 48 h; viability: active compounds read low, series mostly up to about 46 µM
From the text: Ecotropic viral insertion site 1 (EVI1) is located on chromosome 3q26.2 as part of the MECOM (MDS and EVI1 complex) locus. Under normal hematopoiesis, EVI1 is a regulator of hematopoietic stem cell maintenance and self-renewal and EVI1 levels decrease as the cells differentiate. In approximately 5-10% of de novo acute myeloid leukemia (AML) EVI1 is aberrantly expressed, including Chromosomal inv(3)(q21;q26.2) or t(3;3)(q21;q26.2) alterations (MECOM-r) that account for about 50% of AML with EVI1 overexpression 31. AMLs with high levels of EVI1 have a poor prognosis and an overall survival time averaging between 10-14 months. EVI1 overexpression confers resistance in leukemia cells, highlighting the need to develop new targeted therapies for EVI1 overexpressing AMLs.
Here, we performed an unbiased chemical drug screening by evaluating the single agent activity of a collection of 2,480 oncology-focused, approved and investigational drugs (NCATS Mechanism Interrogation Plates, MIPE v5.0) against a panel of seven AML cell lines. These included four MECOM-r cell-lines (AML-191, AML-194, UCSD-AML1 and HNT-34) and three non-MECOM-r AMLs (MV4-11, OCI-AML3 and SET-2). Exploiting the mechanistic redundancy built in the library, we identified target-level sensitivities in MECOM-r AML cells and relative activity as compared to other AML subtypes.
A collection of 2480 mechanistically annotated dugs (MIPE v5.0) was used to screen four 3q26.2 rearranged AML cell lines and three non-3q26.2 rearranged AML cell lines. This library purposely exploits redundancy by including multiple inhibitors of key onco-targets, while simultaneously encompassing mechanistic diversity, targeting more than 800 distinct mechanisms of action. Briefly, cells were seeded in 5 uL of growth media using a Multidrop Combi dispenser into 1536 well white polystyrene tissue culture treated plates (Corning) at a density of 500cells/well. For each cell-line, for each of the 2480 drugs in MIPE v5.0 library, an 11-point dose curve was generated via a 1536 pin-tool. Plates were incubated for 48 hr at standard incubator conditions, covered by a stainless steel gasketed lid to prevent evaporation. Cell viability was determined by luminescence based, Cell Titer Glo assay (Promega). In detail, 3 uL of Cell Titer Glo were added to each well and plates were incubated at room temperature for 15 min with a stainless-steel lid in place. Luminescence readings were taken using a Viewlux (PerkinElmer) with a 2 s exposure time per plate. Compound dose-response curves were normalized to DMSO and empty well controls on each plate. Quantitative drug activity data from dose-response curves was determined utilizing area Under the Curve (AUC) and Z-transformed AUC (Z-AUC, a mean-centering transformation applied to each individual cell-line screened).
Compound `CCCC1OC2C[C@@H]3[C@H]4CCC5=CC(=O)C=C[C@]5(C)[C@H]4C(O)C[C@]3(C)[C@]2(C(=O)CO)O1` (stereo not given in full) has a viability of 98.3%.
For `O=c1c(-c2ccc(O)cc2)coc2cc(O[C@@H]3O[C@H](CO)[C@@H](O)[C@H](O)[C@H]3O)ccc12`, the viability was 119%.
In the case of `CCOC(=O)C1=C(N)Oc2ccc(Br)cc2C1C(C#N)C(=O)OCC` (stereo not given), the viability was 112%.
With `C#Cc1cccc(Nc2ncnc3cc(OC)c(OCCCCCCC(=O)NO)cc23)c1` the Potency was 1.48 µM (active).
`COc1ncc(-c2ccc3c(Nc4cc(Oc5cc(F)cc(F)c5)cc(C(=O)O)c4)c(S(=O)(=O)NC4CC4)cnc3c2)c(OC)n1` showed a viability of 110%.
In the case of `COc1cccc2c1C(=O)c1c(O)c3c(c(O)c1C2=O)C[C@@](O)(C(=O)CO)C[C@@H]3O[C@H]1C[C@H](N)[C@H](OC2CCCCO2)[C@H](C)O1` (stereo not given in full), the Potency was 1.32 µM (active) and 833 nM (active).
`Cn1cnc2c(F)c(Nc3ccc(Br)cc3F)c(C(=O)NOCCO)cc21` showed a viability of 26.2%.
In the case of `Nc1ncn([C@@H]2O[C@H](CO)[C@@H](O)[C@H]2O)c(=O)n1`, the Potency was 1.05 µM (active).
With `O=C(NOCC(O)CO)c1ccc(F)c(F)c1Nc1ccc(I)cc1F` (stereo not given) the viability was 80.7%.
For `Cc1nc2cnc3ccc(C#Cc4cccnc4)cc3c2n1-c1ccc(C(C)(C)C#N)cc1`, the Potency was 1.66 µM (active).
Compound `O=C(NCC(=O)N1CCCC1)Nc1ccc2cnccc2c1` has a viability of 109%.
For `O=c1ncn2nc(Sc3ccc(F)cc3F)ccc2c1-c1c(Cl)cccc1Cl`, the Potency was 20.9 µM (active).
Work on `CN1C(C(=O)Nc2ccccn2)=C(O)c2sc(Cl)cc2S1(=O)=O` yielded a viability of 103%.
`Cc1nnc(C(C)C)n1C1CC2CCC(C1)N2CCC(NC(=O)C1CCC(F)(F)CC1)c1ccccc1` (stereo not given) gave a viability of 109%.
With `COc1cc(N2CCC(N3CCN(C)CC3)CC2)ccc1Nc1ncc(Cl)c(Nc2ccccc2S(=O)(=O)C(C)C)n1` the Potency was 18.6 µM (active).
With `Cc1nc(-c2cccnc2)sc1C(=O)Nc1ccccc1-c1cn2c(CN3CCOCC3)csc2n1` the viability was 115%.
`O=C(Nc1ccc2c(c1)CCN(Cc1ncn[nH]1)C2)c1ccccc1-c1ccc(C(F)(F)F)cc1` gave a viability of 96.3%.
With `CCn1cc(C(=O)O)c(=O)c2cc(F)c(N3CCN(C)CC3)cc21` the viability was 97.2%.
For `O=C(c1ccc(Nc2nccc(-c3cc4ccccc4s3)n2)cc1)N1CCC(N2CCCC2)CC1`, the Potency was 6.61 µM (active).
With `COc1cc2c(c(OC)c1OC)-c1ccc(OC)c(=O)cc1[C@@H](NC(C)=O)CC2` the Potency was 0.0661 µM (active).
With `CCCS(=O)(=O)Nc1ccc(F)c(C(=O)c2c[nH]c3ncc(Cl)cc23)c1F` the Potency was 16.6 µM (active).
With `CC(C)C[C@@H](C=O)NC(=O)[C@H](CC(C)C)NC(=O)[C@H](CC(C)C)NC(=O)OCc1ccccc1` (Cbz-Leu-Leu-Leu-aldehyde) the Potency was 1.48 µM (active).
In the case of `CN1CCC(=C2c3ccccc3C=Cc3ccccc32)CC1`, the Potency was 13.2 µM (active).
For `CC[C@@]1(O)C(=O)OCc2c1cc1n(c2=O)Cc2cc3c(CN(C)C)c(O)ccc3nc2-1`, the Potency was 0.0372 µM (active).
In the case of `Cc1cc(OCc2nnc(SC3CCCC3)n2-c2cccnc2)ccc1-c1ccc(S(C)(=O)=O)cc1`, the Potency was 6.61 µM (active).
Compound `COCCCc1sc(-c2ccccc2)nc1C(=O)Nc1ccccc1-c1nc2cc(CN3CCCC3)cnc2s1` has a viability of 121%.
With `C=CC(=O)Nc1cccc(Nc2nc(Nc3ccc(Oc4ccnc(C(=O)NC)c4)cc3)ncc2F)c1` the Potency was 23.5 µM (active).
Compound `CN(C)CCOc1cc(-c2cn[nH]c2)ccc1NC(=O)C1COc2ccccc2O1` (stereo not given) has a viability of 92.6%.
Work on `COc1ccc(-c2cc(=O)c3c(O)cc(O[C@@H]4O[C@H](CO[C@@H]5O[C@@H](C)[C@H](O)[C@@H](O)[C@H]5O)[C@@H](O)[C@H](O)[C@H]4O)cc3o2)cc1O` yielded a viability of 112%.
For `CS(=O)(=O)c1cccc(CNc2nc(Nc3ccc4c(c3)CCC(=O)N4)ncc2C(F)(F)F)c1`, the Potency was 16.6 µM (active).
With `COCCN1CCN(Cc2ccc(-c3n[nH]c4c3C(=O)c3c(NC(=O)NN5CCOCC5)cccc3-4)cc2)CC1` the Potency was 0.417 µM (active).
With `COc1cc2nc(N3CCCN(C)CC3)nc(NC3CCN(Cc4ccccc4)CC3)c2cc1OC` the Potency was 18.6 µM (active).
`COc1nc(C)cnc1NS(=O)(=O)c1cccnc1-c1ccc(-c2nnco2)cc1` gave a viability of 115%.
Compound `Cc1cc(C(C)(C)C)c(O)c(C)c1CC1=NCCN1` has a viability of 118%.
`C[C@H](NC(=O)Cc1cc(F)cc(F)c1)C(=O)N[C@@H]1C(=O)N(C)c2ccccc2-c2ccccc21` gave a viability of 121%.
Compound `O=C(O)[C@H](CC(=O)N1C[C@H]2CCCC[C@H]2C1)Cc1ccccc1` has a viability of 105%.
In the case of `O=C1CCc2cc(OCCCCc3nnnn3C3CCCCC3)ccc2N1`, the Potency was 16.6 µM (active).
Work on `CC(C)Oc1ccc2c(=O)c(-c3ccccc3)coc2c1` yielded a viability of 108%.
In the case of `COc1ccc(-c2ccc3cc(C(=O)O)ccc3c2)cc1C12CC3CC(CC(C3)C1)C2`, the viability was 111%.
`CC(Oc1ccc(O)cc1)(P(=O)(O)O)P(=O)(O)O` showed a viability of 109%.
